The subject of one experiment is ADCK5. Particulars: read-out: apparent Kd; compound concentrations:100 nM and 1000 nM (sheet 'Lestaurtinib' of Supplementary Table 1),run:Lestaurtinib_02443_R1,Plate:MR009; n = 1.
Another experiment relates to CSNK2A1;CSNK2A3. Particulars: read-out: apparent Kd; compound concentrations:100 nM and 1000 nM (sheet 'Lestaurtinib' of Supplementary Table 1),run:Lestaurtinib_02422_R1,Plate:MR006; n = 1.
A further experiment deals with DAPK3. Particulars: read-out: apparent Kd; compound concentrations:100 nM and 1000 nM (sheet 'Lestaurtinib' of Supplementary Table 1),run:Lestaurtinib_02443_R1,Plate:MR009; n = 1.
The test system of the next experiment is HCK. The note with it: read-out: apparent Kd; compound concentrations:100 nM and 1000 nM (sheet 'Lestaurtinib' of Supplementary Table 1),run:Lestaurtinib_02422_R1,Plate:MR006; n = 1.
Another experiment relates to MAPK14. The note with it: read-out: apparent Kd; compound concentrations:100 nM and 1000 nM (sheet 'Lestaurtinib' of Supplementary Table 1),run:Lestaurtinib_02422_R1,Plate:MR006; n = 1.
The next experiment has as its system PRKACG. The note with it: read-out: apparent Kd; compound concentrations:100 nM and 1000 nM (sheet 'Lestaurtinib' of Supplementary Table 1),run:Lestaurtinib_02422_R1,Plate:MR006; n = 1.
A further experiment relates to PRKAR2A. The note with it: read-out: apparent Kd; compound concentrations:100 nM and 1000 nM (sheet 'Lestaurtinib' of Supplementary Table 1),run:Lestaurtinib_02364_R2,Plate:MR002; n = 1.
A further experiment concerns PRKDC. The note with it: read-out: apparent Kd; compound concentrations:100 nM and 1000 nM (sheet 'Lestaurtinib' of Supplementary Table 1),run:Lestaurtinib_02422_R1,Plate:MR006; n = 1.
The subject of the next experiment is PRKG1. More on the design: species or system human, MV4-11 + K-562 + COLO205 + SK-N-BE2 + OVCAR-8. Particulars: read-out: apparent Kd; compound concentrations:100 nM and 1000 nM (sheet 'Samples'); n = 1.
A further experiment concerns SMC2. More on the design: species or system human, MV4-11 + K-562 + COLO205 + SK-N-BE2 + OVCAR-8. Particulars: read-out: apparent Kd; compound concentrations: 100 nM and 1000 nM (sheet 'Samples'), CATDS: 0.46661242360410599; n = 1.
Another experiment has as its system SMC4. Set-up: species or system human, MV4-11 + K-562 + COLO205 + SK-N-BE2 + OVCAR-8. The note with it: read-out: apparent Kd; compound concentrations: 100 nM and 1000 nM (sheet 'Samples'), CATDS: 0.57123951593094102; n = 1.
The subject of another experiment is SIK2. More on the design: species or system human, MV4-11 + K-562 + COLO205 + SK-N-BE2 + OVCAR-8. The note with it: read-out: apparent Kd; compound concentrations: 100 nM and 1000 nM (sheet 'Samples'), CATDS: 1; n = 1.
The next experiment has as its system RET. More on the design: species or system human, MV4-11 + K-562 + COLO205 + SK-N-BE2 + OVCAR-8. Particulars: read-out: apparent Kd; compound concentrations:100 nM and 1000 nM (sheet 'Samples'); n = 1.
Another experiment relates to RIPK3. More on the design: species or system human, MV4-11 + K-562 + COLO205 + SK-N-BE2 + OVCAR-8. The note with it: read-out: apparent Kd; compound concentrations: 100 nM and 1000 nM (sheet 'Samples'), CATDS: 0.41855483652365999; n = 1.

For the compound Lestaurtinib, the potency estimated from few doses with ADCK5 was 2.24 µM; in the experiment with CSNK2A1;CSNK2A3, 1.81 µM; in the experiment with DAPK3, 1.58 µM; with HCK, 1.3 µM; with MAPK14, 1.15 µM; with PRKACG, 0.769 µM. Also, the potency estimated from few doses in the experiment on PRKAR2A is 0.979 µM; in the experiment with PRKDC, 1.21 µM.
On to `CCn1c(-c2nonc2N)nc2cnc(Oc3cccc(NC(=O)c4ccc(N(C)C)cc4)c3)cc21` [GSK248233A], for which the potency estimated from few doses in the experiment with PRKG1 was 0.227 µM.
Regarding `N#Cc1ccc(C(=O)c2cnn(-c3ccc(F)cc3)c2N)cc1` [RO1153198-000], the potency estimated from few doses in the experiment with SMC2 was 2.04 µM.
Consider `CCCNC(=O)Nc1ccc(N(C)c2ccnc(NC3CC3)n2)cc1` [GW818933X], for which the potency estimated from few doses in the experiment on SMC4 is 1.12 µM.
With `NS(=O)(=O)c1cccc(-c2cc3ccncc3cc2OCc2ccccc2)c1` [GSK980961A], in the experiment on SIK2, the potency estimated from few doses is 1.6 µM.
As to `Cl.O=C(Nc1ccc(Oc2ccc3[nH]c(NC(=O)c4ccccc4)nc3c2)cc1)Nc1cc(C(F)(F)F)ccc1F` [GW709042A], the potency estimated from few doses in the experiment with RET is 1.42 µM.
Consider `c1ccc(Oc2ccc(Nc3ccnc4ccc(-c5ccccn5)cc34)cc2)cc1` [GW407034X], for which the potency estimated from few doses in the experiment on RIPK3 was 0.429 µM.

Values taken from paper PMC11062922 (Nature Chemical Biology, 2023).
